# Data: PubChem BioAssay (EPA / NIEHS)
# Inconclusive results are not listed. Calls of active or inactive are those of the source. Rule for the calls: active = hit-call score of the fitted dose curve at least 0.9, where 1 is the maximum; inconclusive = response in the unintended direction; inactive = score below 0.9.
# Columns and labels:
# [1] = target: human Peroxisome Proliferator-activated Receptor alpha (PPARa), PPARA (gene 5465) (UniProt Q07869); experiment: ATG_PPARa_TRANS: Attagene TRANS-FACTORIAL HepG2 Assay for human Peroxisome Proliferator-activated Receptor alpha (PPARa) (AID 2283001);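 for AC50: potency for gain of reporter signal over DMSO so agonist or activator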
# Outline: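 HepG2 cells transiently transfected with multiplexed GAL4-UAS reporters driven by exogenous chimeric NR-Gal4 proteins; reporter mRNA measured after 24 h dosing. Read-out by RT-PCR, 6-FAM labelling, HpaI digestion and capillary electrophoresis; gain of signal versus DMSO.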
# [2] = target: human Peroxisome Proliferator-activated Receptor delta (PPARd), PPARD (gene 5467) (UniProt Q03181); experiment: ATG_PPARd_TRANS: Attagene TRANS-FACTORIAL HepG2 Assay for human Peroxisome Proliferator-activated Receptor delta (PPARd) (AID 2283002)
# Outline: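 Read-out: reporter mRNA induction, quantified by fluorescent RT-PCR products resolved by capillary electrophoresis. Human HepG2 liver cells carried transiently transfected Gal4-UAS reporter constructs with chimeric NR-Gal4 fusions. Cells were dosed for 24 h; DMSO served as baseline.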
# [3] = target: Nuclear receptor subfamily 1 group I member 2 (Homo sapiens) (UniProt O75469); experiment: ATG_PXR_TRANS: Attagene TRANS-FACTORIAL HepG2 Assay for human Pregnane X Receptor (PXR) (AID 2283008)
# Outline: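 Fluorescence intensity of FAM-labelled, HpaI-digested reporter amplicons, separated by capillary electrophoresis, quantifies induction. HepG2 cells with PXR-Gal4 trans-reporter system were exposed 24 h; DMSO defines baseline.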
# [4] = target: human Retinoic Acid Receptor gamma (RARg), RARG (gene 5916) (UniProt P13631); experiment: ATG_RARg_TRANS: Attagene TRANS-FACTORIAL HepG2 Assay for human Retinoic Acid Receptor gamma (RARg) (AID 2283009)
# Outline: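 HepG2 transiently transfected with GAL4-UAS reporter units and chimeric NR-Gal4 constructs; 24 h compound exposure. Reporter mRNA quantified by RT-PCR, FAM labeling, HpaI digestion and capillary electrophoresis; gain-of-signal versus DMSO.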
# [5] = target: Peroxisome proliferator-activated receptor gamma (Homo sapiens) (UniProt P37231); experiment: ATG_PPARg_TRANS: Attagene TRANS-FACTORIAL HepG2 Assay for human Peroxisome Proliferator-activated Receptor-gamma (PPARg) (AID 2283007)
# Outline: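 Read-out: reporter mRNA induction, detected by fluorescence after RT-PCR and capillary electrophoresis. Transiently transfected human HepG2 liver cells carrying a chimeric NR-Gal4 construct were dosed for 24 h; activity was fitted upward relative to DMSO.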
# [6] = target: Retinoic acid receptor alpha (Homo sapiens) (UniProt P10276); experiment: ATG_RARa_TRANS: Attagene TRANS-FACTORIAL HepG2 Assay for human Retinoic Acid Receptor alpha (RARa) (AID 2283005)
# Outline: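 HepG2 transiently transfected with multiplex GAL4-UAS reporter units including a human RARa–GAL4 chimera; 24 h compound exposure. Reporter mRNA quantified by RT-PCR, 6-FAM labeling and capillary electrophoresis; gain of signal versus DMSO.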
# [7] = target: human Retinoic Acid Receptor beta (RARb), RARB (gene 5915) (UniProt P10826); experiment: ATG_RARb_TRANS: Attagene TRANS-FACTORIAL HepG2 Assay for human Retinoic Acid Receptor beta (AID 2283004)
# Outline: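 HepG2 cells were transiently transfected with GAL4-UAS reporter units that report activity of exogenous chimeric NR-Gal4 proteins, then exposed to compound for 24 h. Reporter mRNA was quantified by RT-PCR with capillary electrophoresis fluorescence, as gain of signal over DMSO.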
# Chain of human Peroxisome Proliferator-activated Receptor alpha (PPARa), PPARA (gene 5465) (Q07869 whole entry, looked up, the tested form may be a part): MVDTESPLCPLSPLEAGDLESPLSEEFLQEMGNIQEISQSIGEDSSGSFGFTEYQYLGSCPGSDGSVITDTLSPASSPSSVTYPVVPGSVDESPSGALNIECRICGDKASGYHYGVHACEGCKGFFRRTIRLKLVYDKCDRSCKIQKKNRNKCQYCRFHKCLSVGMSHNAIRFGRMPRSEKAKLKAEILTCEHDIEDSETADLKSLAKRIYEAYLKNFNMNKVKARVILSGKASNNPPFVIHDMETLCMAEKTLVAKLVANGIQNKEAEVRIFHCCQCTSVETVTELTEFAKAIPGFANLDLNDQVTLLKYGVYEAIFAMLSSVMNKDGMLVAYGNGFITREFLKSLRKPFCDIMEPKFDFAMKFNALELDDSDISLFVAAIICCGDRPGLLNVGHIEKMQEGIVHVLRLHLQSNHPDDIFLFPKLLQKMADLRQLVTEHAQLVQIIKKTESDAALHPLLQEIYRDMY
# Chain of human Peroxisome Proliferator-activated Receptor delta (PPARd), PPARD (gene 5467) (Q03181 whole entry, looked up, the tested form may be a part): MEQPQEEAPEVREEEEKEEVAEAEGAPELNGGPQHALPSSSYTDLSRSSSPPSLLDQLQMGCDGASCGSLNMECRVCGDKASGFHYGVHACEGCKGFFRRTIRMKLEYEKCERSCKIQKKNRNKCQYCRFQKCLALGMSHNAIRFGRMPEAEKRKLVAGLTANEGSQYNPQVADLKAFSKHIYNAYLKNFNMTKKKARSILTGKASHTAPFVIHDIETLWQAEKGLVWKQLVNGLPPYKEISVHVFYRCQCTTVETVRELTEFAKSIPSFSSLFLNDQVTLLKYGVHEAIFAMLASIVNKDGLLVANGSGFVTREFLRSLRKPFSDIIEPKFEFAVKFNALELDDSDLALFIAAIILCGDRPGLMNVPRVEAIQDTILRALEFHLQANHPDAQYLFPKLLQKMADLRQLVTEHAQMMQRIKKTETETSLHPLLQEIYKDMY
# Chain of Retinoic acid receptor alpha (Homo sapiens) (P10276 whole entry, looked up, the tested form may be a part): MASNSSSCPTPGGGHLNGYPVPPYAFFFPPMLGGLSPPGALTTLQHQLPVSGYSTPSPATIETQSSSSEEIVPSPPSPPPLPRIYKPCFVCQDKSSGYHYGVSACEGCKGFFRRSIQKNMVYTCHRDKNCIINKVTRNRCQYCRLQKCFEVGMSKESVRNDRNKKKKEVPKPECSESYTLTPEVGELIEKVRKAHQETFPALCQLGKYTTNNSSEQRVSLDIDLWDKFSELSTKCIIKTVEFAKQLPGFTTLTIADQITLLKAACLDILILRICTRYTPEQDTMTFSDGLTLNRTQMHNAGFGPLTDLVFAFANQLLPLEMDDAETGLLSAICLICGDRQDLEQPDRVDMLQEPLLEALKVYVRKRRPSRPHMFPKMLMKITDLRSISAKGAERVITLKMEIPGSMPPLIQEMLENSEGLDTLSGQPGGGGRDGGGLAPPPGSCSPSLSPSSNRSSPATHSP
# Chain of Nuclear receptor subfamily 1 group I member 2 (Homo sapiens) (O75469 whole entry, looked up, the tested form may be a part): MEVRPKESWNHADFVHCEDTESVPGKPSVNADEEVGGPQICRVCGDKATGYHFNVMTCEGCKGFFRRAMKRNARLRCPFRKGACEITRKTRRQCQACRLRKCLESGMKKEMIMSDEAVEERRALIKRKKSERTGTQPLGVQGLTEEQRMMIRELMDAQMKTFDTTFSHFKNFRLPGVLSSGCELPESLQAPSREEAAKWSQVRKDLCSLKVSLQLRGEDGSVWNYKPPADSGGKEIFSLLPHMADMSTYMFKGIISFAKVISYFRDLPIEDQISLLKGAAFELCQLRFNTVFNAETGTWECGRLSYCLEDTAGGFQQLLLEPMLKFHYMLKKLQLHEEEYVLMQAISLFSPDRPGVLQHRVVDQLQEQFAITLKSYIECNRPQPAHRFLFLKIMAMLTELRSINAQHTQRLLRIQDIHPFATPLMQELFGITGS
# Chain of human Retinoic Acid Receptor beta (RARb), RARB (gene 5915) (P10826 whole entry, looked up, the tested form may be a part): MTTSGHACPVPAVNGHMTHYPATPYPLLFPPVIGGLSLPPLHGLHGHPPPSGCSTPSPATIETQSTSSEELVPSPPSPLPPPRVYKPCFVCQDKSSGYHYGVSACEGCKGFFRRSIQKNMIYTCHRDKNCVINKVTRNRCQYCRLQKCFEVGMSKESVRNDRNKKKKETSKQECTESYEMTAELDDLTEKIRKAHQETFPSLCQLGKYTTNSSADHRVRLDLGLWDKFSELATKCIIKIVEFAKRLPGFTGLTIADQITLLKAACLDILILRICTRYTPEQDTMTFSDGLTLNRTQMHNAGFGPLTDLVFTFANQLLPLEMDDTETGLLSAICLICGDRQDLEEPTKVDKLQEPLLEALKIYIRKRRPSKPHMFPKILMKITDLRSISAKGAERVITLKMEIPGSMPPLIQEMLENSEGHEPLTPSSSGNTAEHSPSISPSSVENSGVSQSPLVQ
# Chain of human Retinoic Acid Receptor gamma (RARg), RARG (gene 5916) (P13631 whole entry, looked up, the tested form may be a part): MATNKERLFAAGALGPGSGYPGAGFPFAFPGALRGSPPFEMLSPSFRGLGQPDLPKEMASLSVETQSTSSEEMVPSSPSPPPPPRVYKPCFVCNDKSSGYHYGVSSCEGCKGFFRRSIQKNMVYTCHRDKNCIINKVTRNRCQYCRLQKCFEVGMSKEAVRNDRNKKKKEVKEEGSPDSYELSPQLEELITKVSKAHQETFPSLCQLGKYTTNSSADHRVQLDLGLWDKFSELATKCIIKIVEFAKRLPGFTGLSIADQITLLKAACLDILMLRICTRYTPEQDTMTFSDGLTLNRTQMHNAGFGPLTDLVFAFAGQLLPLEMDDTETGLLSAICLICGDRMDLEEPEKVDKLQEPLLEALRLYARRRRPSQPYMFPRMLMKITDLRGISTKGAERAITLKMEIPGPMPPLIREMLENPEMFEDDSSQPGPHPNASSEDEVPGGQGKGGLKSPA
# Chain of Peroxisome proliferator-activated receptor gamma (Homo sapiens) (P37231 whole entry, looked up, the tested form may be a part): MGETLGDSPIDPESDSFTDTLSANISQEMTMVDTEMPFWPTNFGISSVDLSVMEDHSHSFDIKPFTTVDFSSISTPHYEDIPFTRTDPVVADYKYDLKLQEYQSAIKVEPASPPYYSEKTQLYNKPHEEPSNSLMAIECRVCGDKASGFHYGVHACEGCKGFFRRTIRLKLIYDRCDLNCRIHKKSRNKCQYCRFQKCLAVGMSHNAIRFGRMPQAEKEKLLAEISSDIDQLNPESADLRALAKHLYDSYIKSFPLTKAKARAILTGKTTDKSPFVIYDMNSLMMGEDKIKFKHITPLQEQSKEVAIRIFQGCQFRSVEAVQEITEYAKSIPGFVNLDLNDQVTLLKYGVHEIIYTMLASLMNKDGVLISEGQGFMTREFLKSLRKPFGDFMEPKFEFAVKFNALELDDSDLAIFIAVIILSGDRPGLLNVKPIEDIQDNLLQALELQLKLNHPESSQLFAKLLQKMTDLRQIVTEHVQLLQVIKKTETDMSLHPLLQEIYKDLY
smiles,measurement,setting,value
CC(=O)Nc1cc(S(=O)(=O)O)cc2cc(S(=O)(=O)O)c(N=Nc3ccccc3)c(O)c12,outcome,[1],inactive
same,outcome,[2],inactive
same,outcome,[3],inactive
same,outcome,[4],inactive
C1COCO1,outcome,[1],inactive
same,outcome,[5],inactive
O=C(C=Cc1ccccc1)OCCCc1ccccc1,outcome,[1],inactive
same,outcome,[6],inactive
same,AC50,[3],22.5 µM (active)
same,outcome,[4],inactive
COc1cc(OC)c2ccc(=O)oc2c1,outcome,[1],inactive
same,outcome,[5],inactive
same,outcome,[3],inactive
CC(CCO)CC(C)(C)C (stereo not drawn),outcome,[1],inactive
same,outcome,[6],inactive
same,outcome,[3],inactive
same,outcome,[4],inactive
CCc1cccc(O)c1,outcome,[1],inactive
same,outcome,[5],inactive
same,outcome,[3],inactive
c1ccc2scnc2c1,outcome,[1],inactive
same,outcome,[5],inactive
same,outcome,[3],inactive
CCCCCCCCCO,outcome,[1],inactive
same,outcome,[5],inactive
same,outcome,[3],inactive
C1=COCCC1,outcome,[1],inactive
same,outcome,[7],inactive
same,outcome,[3],inactive
CCCCCCCCOC(=O)c1ccc(O)cc1,outcome,[1],inactive
same,outcome,[6],inactive
same,outcome,[3],inactive
same,outcome,[4],inactive
C=CC(O)CCCCC (stereo not drawn),outcome,[1],inactive
same,outcome,[5],inactive
same,outcome,[3],inactive
CCC(C)COC(=O)CC(C)C (stereo not drawn),outcome,[1],inactive
same,outcome,[5],inactive
same,outcome,[3],inactive
CCCCCCCCOS(=O)(=O)O,outcome,[1],inactive
same,AC50,[5],47.6 µM (active)
O=C1CCCCCCCCCCCC(=O)OCCO1,AC50,[1],54.3 µM (active)
same,outcome,[5],inactive
same,outcome,[3],inactive
CCC(C)C1CCCCC1=O (stereo not drawn),outcome,[1],inactive
same,outcome,[7],inactive
same,outcome,[6],inactive
same,outcome,[5],inactive
same,outcome,[3],inactive
same,outcome,[4],inactive
C=C(C)CCCC(C)CCO (stereo not drawn),outcome,[1],inactive
same,AC50,[5],41.9 µM (active)
same,AC50,[3],9.99 µM (active)
C=C(C)C(=O)OCCC(C)OC(=O)C(=C)C (stereo not drawn),outcome,[1],inactive
same,AC50,[5],47 µM (active)
same,outcome,[3],inactive
C=CC(C)(CCC=C(C)C)OC(=O)CC (stereo not drawn),outcome,[1],inactive
same,outcome,[5],inactive
same,outcome,[3],inactive
CCCOC(=O)CC,outcome,[1],inactive
same,outcome,[5],inactive
CC(=O)CC(=O)N(C)C,outcome,[1],inactive
same,outcome,[3],inactive
NC(=O)c1cnccn1,outcome,[1],inactive
same,outcome,[3],inactive
CC(=O)CC(C)(C)C1CCCCC1,outcome,[2],inactive
same,outcome,[7],inactive
same,outcome,[6],inactive
same,outcome,[3],inactive
same,outcome,[4],inactive
C=CCCCCCCCCC(=O)OCC,outcome,[1],inactive
same,outcome,[3],inactive
O=C(O)CS,outcome,[1],inactive
same,outcome,[3],inactive
same,outcome,[4],inactive
NCCN1CCNCC1,outcome,[2],inactive
same,outcome,[7],inactive
same,outcome,[5],inactive
same,outcome,[3],inactive
same,outcome,[4],inactive
CC1=CCC(C(C)(C)O)CC1 (stereo not drawn),outcome,[1],inactive
same,outcome,[3],inactive
O=C1OCc2ccccc21,outcome,[2],inactive
[Cl][Dy]([Cl])[Cl],outcome,[1],inactive
same,outcome,[3],inactive
C=C(C)C(=O)OCCOCCOC(=O)C(=C)C,outcome,[1],inactive
same,outcome,[3],inactive
CC12CCC(C1)C(C)(C)C2O (stereo not drawn),outcome,[2],inactive
same,outcome,[7],inactive
same,outcome,[3],inactive
NC(=O)NC(N)=O,outcome,[2],inactive
same,outcome,[7],inactive
same,outcome,[3],inactive
same,outcome,[4],inactive
O=S(=O)(O)c1cc(S(=O)(=O)O)c2c(N=Nc3ccccc3)c(O)ccc2c1,outcome,[1],inactive
same,outcome,[3],inactive
CC1=C(C=O)C(C)(C)CCC1,outcome,[1],inactive
same,outcome,[5],inactive
same,AC50,[3],2.61 µM (active)
Cc1cccc(C)c1,outcome,[2],inactive
O=[N+]([O-])c1cc(N(CCO)CCO)ccc1NCCO,outcome,[2],inactive
CNC(=C[N+](=O)[O-])NCCSCc1ccc(CN(C)C)o1,outcome,[2],inactive
same,outcome,[7],inactive
same,outcome,[5],inactive
same,outcome,[3],inactive
same,outcome,[4],inactive
CC(CO)c1ccccc1 (stereo not drawn),outcome,[1],inactive
same,outcome,[3],inactive
C=CC(C)CCCC(C)(C)O (stereo not drawn),outcome,[2],inactive
CCCCCCOC(C)=O,outcome,[2],inactive
same,outcome,[5],inactive
COc1ccc(C(C)=O)cc1,outcome,[1],inactive
same,outcome,[5],inactive
same,outcome,[3],inactive
CC(O)COCC(C)O (stereo not drawn),outcome,[1],inactive
same,outcome,[3],inactive
OC[C@H]1O[C@@H](O[C@H]2[C@H](O)[C@@H](O)[C@H](O)O[C@@H]2CO)[C@H](O)[C@@H](O)[C@H]1O,outcome,[2],inactive
same,outcome,[7],inactive
same,outcome,[5],inactive
same,outcome,[3],inactive
FC(F)(F)c1ccc(Cl)c(Cl)c1,outcome,[2],inactive
[Na+],outcome,[2],inactive
CC(C)=CCCC(C)=CC(=O)O,outcome,[1],inactive
same,AC50,[5],57.3 µM (active)
same,outcome,[3],inactive
CC/C=C\CCOC(=O)C(C)C,outcome,[2],inactive
same,outcome,[6],inactive
same,outcome,[5],inactive
COC(=O)c1cccc(C(=O)OC)c1,outcome,[1],inactive
same,outcome,[5],inactive
same,outcome,[3],inactive
same,outcome,[4],inactive
[Cu+],outcome,[2],inactive
same,outcome,[7],inactive
same,outcome,[6],inactive
same,outcome,[3],inactive
same,outcome,[4],inactive
c1ccc(Cc2ccccc2)cc1,outcome,[1],inactive
same,outcome,[5],inactive
same,outcome,[3],inactive
C=C(C)C(=O)OCCN(C)C,outcome,[1],inactive
same,outcome,[5],inactive
same,outcome,[3],inactive
same,outcome,[4],inactive
O=C1CCC(=O)N1,outcome,[2],inactive
CCCCCC1CCC(=O)O1 (stereo not drawn),outcome,[1],inactive
same,outcome,[3],inactive
O=C(O)c1cc2ccccc2cc1O,outcome,[1],inactive
same,AC50,[5],36.1 µM (active)
same,outcome,[3],inactive
O=C(O)c1ccc(C(=O)O)c(C(=O)O)c1,outcome,[2],inactive
CC(CO)(CO)[N+](=O)[O-],outcome,[2],inactive
same,outcome,[3],inactive
C=C/C(C)=C/C/C=C(\C)CCC=C(C)C,outcome,[2],inactive
same,AC50,[3],6.85 µM (active)
CCCCCCCCCCOC(=O)c1ccccc1C(=O)OCCCCCCCC,outcome,[2],inactive
same,outcome,[5],inactive
same,outcome,[3],inactive
